# Reference: PubChem BioAssay AID1159580 (chemical genetic matrix, 2015)
# “And” between values parts separate entries of the source, which are not always exact repeats. Equal entries are not always repeated. Out of some 5,500 compounds screened, about 2,000 (36%) were called active. Not shown: some 18% with an inconclusive outcome. The list shows a part of the results. Values without a mark were called inactive. Cut-off read from the data, not from the text of the source: active = normalized growth mostly below about 0.91 (no sharp cut-off); inconclusive = no clear call, values can overlap the other calls; inactive = mostly above about 0.92.
# Assay: chemical genetic growth profiling, strain panel (AID 1159580);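 note: tested at 20 µM; growth read once vehicle control cultures reached saturation at 30 °C; 1 = growth at the plate median or of vehicle wells; lower values mean less growth of the strain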
# Conditions: S. cerevisiae deletion strains, growth OD
compound,measurement,setting,value
Cc1cc(O)c2c(c1)C(=O)c1cccc(O)c1C2=O,normalized growth,"locus YAL013W, strain DEP1, active compounds read low",0.971
same,normalized growth,"locus YAL021C, strain ccr4, active compounds read low",0.991
same,normalized growth,"locus YAL026C, strain drs2, active compounds read low",0.974
same,normalized growth,"locus YAL030W, strain snc1, active compounds read low",1
same,normalized growth,"locus YBL061C, strain skt5, active compounds read low",0.999
same,normalized growth,"locus YBR009C, strain hhf1, active compounds read low",0.98
same,normalized growth,"locus YBR021W, strain FUR4, active compounds read low",1.05
same,normalized growth,"locus YBR023C, strain chs3, active compounds read low",1.01
same,normalized growth,"locus YBR171W, strain sec66, active compounds read low",0.996
same,normalized growth,"locus YBR229C, strain ROT2, active compounds read low",0.996
same,normalized growth,"locus YBR231C, strain swc5, active compounds read low",0.967
same,normalized growth,"locus YBR279W, strain paf1, active compounds read low",1
same,normalized growth,"locus YCL011C, strain gbp2, active compounds read low",1
same,normalized growth,"locus YCL016C, strain dcc1, active compounds read low",1
same,normalized growth,"locus YCL029C, strain bik1, active compounds read low",0.992
same,normalized growth,"locus YCL061C, strain MRC1, active compounds read low",1
same,normalized growth,"locus YCL069W, strain vba3, active compounds read low",1
same,normalized growth,"locus YCR088W, strain abp1, active compounds read low",1
same,normalized growth,"locus YDL005C, strain med2, active compounds read low",1.01
same,normalized growth,"locus YDL035C, strain GPR1, active compounds read low",0.975
same,normalized growth,"locus YDL040C, strain nat1, active compounds read low",0.985
same,normalized growth,"locus YDL074C, strain BRE1, active compounds read low",0.935
same,normalized growth,"locus YDL101C, strain DUN1, active compounds read low",0.997
same,normalized growth,"locus YDL185W, strain tfp1, active compounds read low",0.987
same,normalized growth,"locus YDL192W, strain arf1, active compounds read low",0.967
same,normalized growth,"locus YDR001C, strain nth1, active compounds read low",0.998
same,normalized growth,"locus YDR069C, strain doa4, active compounds read low",0.99
same,normalized growth,"locus YDR101C, strain arx1, active compounds read low",0.975
same,normalized growth,"locus YDR137W, strain rgp1, active compounds read low",0.791 (active)
same,normalized growth,"locus YDR159W, strain sac3, active compounds read low",1
same,normalized growth,"locus YDR162C, strain NBP2, active compounds read low",0.969
same,normalized growth,"locus YDR195W, strain ref2",1.18 [resistant] (active)
same,normalized growth,"locus YDR297W, strain sur2, active compounds read low",0.999
same,normalized growth,"locus YDR318W, strain mcm21, active compounds read low",0.989
same,normalized growth,"locus YDR334W, strain swr1, active compounds read low",0.993
same,normalized growth,"locus YDR335W, strain msn5, active compounds read low",0.989
same,normalized growth,"locus YDR388W, active compounds read low",0.994
same,normalized growth,"locus YDR392W, strain spt3, active compounds read low",0.82
same,normalized growth,"locus YDR502C, strain sam2, active compounds read low",1.01
same,normalized growth,"locus YEL003W, strain gim4, active compounds read low",0.988
same,normalized growth,"locus YEL037C, strain rad23, active compounds read low",0.982
same,normalized growth,"locus YEL061C, strain CIN8 (second series), active compounds read low",0.99
same,normalized growth,"locus YEL061C, strain CIN8, active compounds read low",0.993
same,normalized growth,"locus YER015W, strain faa2, active compounds read low",1.01
same,normalized growth,"locus YER016W, strain bim1, active compounds read low",1
same,normalized growth,"locus YER110C, active compounds read low",1
same,normalized growth,"locus YER111C, strain swi4, active compounds read low",1
same,normalized growth,"locus YER155C, strain BEM2 (second series), active compounds read low",0.985
same,normalized growth,"locus YER155C, strain BEM2, active compounds read low",1.01
same,normalized growth,"locus YER167W, strain BCK2, active compounds read low",0.995
same,normalized growth,"locus YFR010W, strain ubp6, active compounds read low",0.971
same,normalized growth,"locus YGL078C, strain dbp3, active compounds read low",1.02
same,normalized growth,"locus YGL086W, strain mad1, active compounds read low",0.965
same,normalized growth,"locus YGL167C, strain pmr1, active compounds read low",0.987
same,normalized growth,"locus YGL173C, strain kem1, active compounds read low",1
same,normalized growth,"locus YGL227W, strain vid30, active compounds read low",1.01
same,normalized growth,"locus YGL240W, strain doc1, active compounds read low",0.963
same,normalized growth,"locus YGL248W, strain PDE1, active compounds read low",0.981
same,normalized growth,"locus YGL253W, strain hxk2, active compounds read low",0.985
same,normalized growth,"locus YGR078C, strain PAC10, active compounds read low",0.964
same,normalized growth,"locus YGR135W, strain pre9, active compounds read low",1.01
same,normalized growth,"locus YGR252W, strain gcn5, active compounds read low",1.03
same,normalized growth,"locus YHR013C, strain ard1, active compounds read low",1
same,normalized growth,"locus YHR027C, strain rpn1, active compounds read low",0.998
same,normalized growth,"locus YHR030C, strain SLT2, active compounds read low",0.981 and 1.02
same,normalized growth,"locus YHR079C, strain IRE1 (second series), active compounds read low",0.995
same,normalized growth,"locus YHR079C, strain IRE1, active compounds read low",1.06
same,normalized growth,"locus YHR094C, strain hxt1, active compounds read low",1.01
same,normalized growth,"locus YHR129C, strain ARP1, active compounds read low",1
same,normalized growth,"locus YHR142W, strain chs7, active compounds read low",0.964
same,normalized growth,"locus YHR200W, strain rpn10, active compounds read low",0.994
same,normalized growth,"locus YIL066C, strain RNR3, active compounds read low",0.991
same,normalized growth,"locus YIL073C, strain SPO22, active compounds read low",0.935
same,normalized growth,"locus YIL125W, strain kgd1, active compounds read low",1
same,normalized growth,"locus YIR030C, strain dcg1, active compounds read low",1.01
same,normalized growth,"locus YJL092W, strain hpr5, active compounds read low",1.01
same,normalized growth,"locus YJL095W, strain BCK1 (second series), active compounds read low",0.999
same,normalized growth,"locus YJL095W, strain BCK1, active compounds read low",0.914 and 1.05
same,normalized growth,"locus YJL115W, strain asf1, active compounds read low",0.996
same,normalized growth,"locus YJL129C, strain trk1, active compounds read low",1.01
same,normalized growth,"locus YJL134W, strain LCB3, active compounds read low",1
same,normalized growth,"locus YJL154C, strain vps35, active compounds read low",0.997
same,normalized growth,"locus YJL164C, strain tpk1, active compounds read low",0.996
same,normalized growth,"locus YJL166W, strain qcr8, active compounds read low",0.983
same,normalized growth,"locus YJL168C, strain set2, active compounds read low",1
same,normalized growth,"locus YJL187C, strain SWE1 (second series), active compounds read low",0.954
same,normalized growth,"locus YJL187C, strain SWE1, active compounds read low",0.995
same,normalized growth,"locus YJR043C, strain POL32, active compounds read low",0.977
same,normalized growth,"locus YJR066W, strain TOR1, active compounds read low",0.979
same,normalized growth,"locus YKL009W, strain mrt4, active compounds read low",1.02
same,normalized growth,"locus YKL068W, active compounds read low",1.02
same,normalized growth,"locus YKL085W, strain MDH1 (second series), active compounds read low",1.01
same,normalized growth,"locus YKL085W, strain MDH1, active compounds read low",1.01
same,normalized growth,"locus YKL160W, strain elf1, active compounds read low",0.995
same,normalized growth,"locus YKL190W, strain CNB1, active compounds read low",0.991
same,normalized growth,"locus YKR001C, strain vps1, active compounds read low",0.928
same,normalized growth,"locus YKR026C, strain gcn3, active compounds read low",1.02
same,normalized growth,"locus YKR091W, strain srl3, active compounds read low",1
same,normalized growth,"locus YLL001W, strain dnm1, active compounds read low",1.01
same,normalized growth,"locus YLL026W, active compounds read low",1
same,normalized growth,"locus YLL041C, strain sdh2, active compounds read low",1.01
same,normalized growth,"locus YLR027C, strain aat2, active compounds read low",1.01
same,normalized growth,"locus YLR039C, strain RIC1, active compounds read low",0.818
same,normalized growth,"locus YLR058C, strain SHM2, active compounds read low",0.972
same,normalized growth,"locus YLR102C, strain apc9, active compounds read low",1.01
same,normalized growth,"locus YLR113W, strain HOG1, active compounds read low",1.07
same,normalized growth,"locus YLR221C, strain rsa3, active compounds read low",1.01
same,normalized growth,"locus YLR258W, strain gsy2, active compounds read low",0.991
same,normalized growth,"locus YLR262C, strain YPT6 (second series), active compounds read low",0.857 (active)
same,normalized growth,"locus YLR268W, strain sec22, active compounds read low",0.933
same,normalized growth,"locus YLR320W, strain mms22, active compounds read low",0.949
same,normalized growth,"locus YLR330W, strain CHS5, active compounds read low",0.986
same,normalized growth,"locus YLR342W, strain FKS1 (second series), active compounds read low",0.984
same,normalized growth,"locus YLR342W, strain FKS1, active compounds read low",1.01
same,normalized growth,"locus YLR357W, strain rsc2, active compounds read low",1.03
same,normalized growth,"locus YLR370C, strain arc18, active compounds read low",1.02
same,normalized growth,"locus YLR371W, strain rom2, active compounds read low",0.963
same,normalized growth,"locus YLR384C, strain iki3, active compounds read low",0.998
same,normalized growth,"locus YLR418C, strain cdc73, active compounds read low",0.936
same,normalized growth,"locus YML016C, strain PPZ1, active compounds read low",0.997
same,normalized growth,"locus YML032C, strain rad52, active compounds read low",0.935
same,normalized growth,"locus YML120C, strain ndi1, active compounds read low",0.998
same,normalized growth,"locus YML124C, strain tub3, active compounds read low",1.01
same,normalized growth,"locus YMR058W, strain fet3, active compounds read low",0.98
same,normalized growth,"locus YMR078C, strain ctf18, active compounds read low",0.988
same,normalized growth,"locus YMR125W, strain sto1, active compounds read low",1.05
same,normalized growth,"locus YMR129W, active compounds read low",0.999
same,normalized growth,"locus YMR205C, strain PFK2, active compounds read low",1.03
same,normalized growth,"locus YMR223W, strain ubp8, active compounds read low",0.968
same,normalized growth,"locus YMR231W, strain pep5, active compounds read low",0.999
same,normalized growth,"locus YMR263W, strain SAP30, active compounds read low",0.982
same,normalized growth,"locus YMR307W, strain GAS1, active compounds read low",0.883
same,normalized growth,"locus YNL067W, strain RPL9B, active compounds read low",0.99
same,normalized growth,"locus YNL071W, strain lat1, active compounds read low",0.996
same,normalized growth,"locus YNL183C, strain NPR1, active compounds read low",0.974
same,normalized growth,"locus YNL209W, strain ssb2, active compounds read low",0.988
same,normalized growth,"locus YNL233W, strain BNI4, active compounds read low",0.966
same,normalized growth,"locus YNL248C, strain rpa49, active compounds read low",0.948
same,normalized growth,"locus YNL250W, strain rad50, active compounds read low",1.04
same,normalized growth,"locus YNL271C, strain bni1, active compounds read low",1
same,normalized growth,"locus YNL298W, strain CLA4, active compounds read low",1.02
same,normalized growth,"locus YNL307C, strain MCK1, active compounds read low",1.01
same,normalized growth,"locus YNL322C, strain KRE1 (second series), active compounds read low",1.02
same,normalized growth,"locus YNR049C, strain mso1, active compounds read low",1.01
same,normalized growth,"locus YNR052C, strain pop2, active compounds read low",0.961
same,normalized growth,"locus YOL012C, strain htz1",1.1
same,normalized growth,"locus YOL147C, strain pex11, active compounds read low",0.994
same,normalized growth,"locus YOR001W, strain rrp6, active compounds read low",0.983
same,normalized growth,"locus YOR061W, strain CKA2, active compounds read low",1
same,normalized growth,"locus YOR069W, strain VPS5, active compounds read low",0.999
same,normalized growth,"locus YOR070C, strain gyp1, active compounds read low",1.02
same,normalized growth,"locus YOR080W, strain dia2, active compounds read low",0.996
same,normalized growth,"locus YOR083W, strain WHI5, active compounds read low",0.999
same,normalized growth,"locus YOR106W, strain vam3, active compounds read low",0.965
same,normalized growth,"locus YOR136W, strain idh2, active compounds read low",1.01
same,normalized growth,"locus YOR144C, strain elg1, active compounds read low",0.998
same,normalized growth,"locus YOR184W, strain ser1, active compounds read low",0.946
same,normalized growth,"locus YOR231W, strain MKK1, active compounds read low",1.09
same,normalized growth,"locus YOR265W, strain rbl2, active compounds read low",0.996
same,normalized growth,"locus YOR270C, strain vph1, active compounds read low",0.772 (active)
same,normalized growth,"locus YOR290C, strain snf2, active compounds read low",0.967
same,normalized growth,"locus YOR316C, strain cot1, active compounds read low",1.02
same,normalized growth,"locus YPL051W, strain arl3, active compounds read low",0.891 (active)
same,normalized growth,"locus YPL078C, strain atp4, active compounds read low",0.96
same,normalized growth,"locus YPL106C, strain sse1, active compounds read low",0.974
same,normalized growth,"locus YPL240C, strain hsp82, active compounds read low",1
same,normalized growth,"locus YPL256C, strain CLN2, active compounds read low",1.09
same,normalized growth,"locus YPR119W, strain clb2, active compounds read low",1
same,normalized growth,"locus YPR141C, strain kar3, active compounds read low",1.03
same,normalized growth,"locus YPR163C, strain tif3, active compounds read low",1
same,normalized growth,"locus YPR167C, strain met16, active compounds read low",0.998
same,normalized growth,"strain wtn01, active compounds read low",0.97
